This excerpt belongs to a sample that is enriched for hits.
RE007 growth inh = qHTS Assay for Inhibitors of the HIV-1 protein Vpr | S. pombe RE007 Vpr strain, BacTiter-Glo ATP luminescence, 24 h | Potency, µM (titrated, usually from 92.2 µM), for inactives: top-dose activity change, negative = less growth, usual class: inhibitors | hit rate 0.21% among 360,000; active = well fitted falling curve with a large enough effect; inconclusive = small, poorly fitted or top-dose-only effect; inactive = no such curve, though single readings can be large or run the other way; also: potency is read from the fitted curve at half-maximal effect; % is scaled to controls: 0 for no effect and ±100 for the full control effect; nearly all actives have a fitted effect of over 50% in size
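Fission yeast RE007 carrying one integrated HIV-1 vpr copy, seeded at OD 0.01 in PMG+AL medium with 23 nL pinned compound. Grown 24 h at 30 degrees; viability read by BacTiter-Glo luminescence after 5 min.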
Tb PYK inh = qHTS of Trypanosoma Brucei Inhibitors; pyruvate kinase (Trypanosoma brucei), Q57TT1; TbPYK enzyme, Kinase-Glo Plus ATP luminescence, 45 min; Potency, µM (titrated, usually from 76.8 µM), without a hit: at the top dose activity, negative = inhibition, actives largely listed as inhibitors; hit rate 0.12% among 410,000; AID 624173, 2012; also: potency is read from the fitted curve at half-maximal effect; % is scaled to controls: 0 for no effect and ±100 for the full control effect; nearly all actives have a fitted effect of over 50% in size
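Luminescent Kinase-Glo Plus end-point after 45 min room-temperature reaction of T. brucei pyruvate kinase started with 130 uM ADP (final). Buffer TEA 50 mM pH 7.2 with KCl, MgCl2, BSA, Tween-20; titration-based qHTS with fitted concentration-effect curves.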
Shiga toxin inh = A qHTS for Small Molecule Inhibitors of Shiga Toxin; hit rate 9.2% among 290,000; Vero cells, Shiga toxin protein synthesis inhibition reporter; inhibition, % at 38.7 µM; in the data active = inhibition mostly above about 28%, no sharp cut-off; inactive = mostly below about 43%; also: 0% is about no effect
Giardia FBPA inh = qHTS Assay for Inhibitors of Fructose-1,6-bisphosphate Aldolase from Giardia Lamblia; A8B2U2; purified Giardia FBPA; Potency, µM (highest dose often 59.6 µM), without a hit: at the highest dose activity, negative = inhibition, most hits filed as inhibitors; hit rate 0.71% among 290,000; also: potency is read from the fitted curve at half-maximal effect; % is scaled to controls: 0 for no effect and ±100 for the full control effect; nearly all actives have a fitted effect of over 55% in size
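40 nM FBPA preincubated 10 min at RT with compound (up to 57.5 uM final), then substrate plus GAPDH/TPI/NAD/arsenate coupling and diaphorase/resazurin added. Fluorescence read after 20 min at RT, 525/598 nm.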
CHX counter = Cycloheximide Counterscreen for Small Molecule Inhibitors of Shiga Toxin; max response, %; hit rate 12% among 300,000; cell reporter, cycloheximide protein synthesis inhibition counterscreen; in the data active = max response mostly above about 13%, no sharp cut-off; inactive = mostly below about 14%; also: read at 38.3 µM for the half of the compounds with a filed dose; 0% is about no effect
LmPK inhibitor = qHTS Assay for Inhibitors of Leishmania Mexicana Pyruvate Kinase (LmPK). Q27686. purified LmPK, Kinase-Glo ATP luminescence, 1 h. Potency, µM (top dose mostly 57.5 µM), inactives show top-dose activity change, negative = inhibition, most hits filed as inhibitors. hit rate 0.37% among 290,000. AID 1721, 2009; also: potency is read from the fitted curve at half-maximal effect; % is scaled to controls: 0 for no effect and ±100 for the full control effect
Target sequence (Q27686 whole entry, looked up): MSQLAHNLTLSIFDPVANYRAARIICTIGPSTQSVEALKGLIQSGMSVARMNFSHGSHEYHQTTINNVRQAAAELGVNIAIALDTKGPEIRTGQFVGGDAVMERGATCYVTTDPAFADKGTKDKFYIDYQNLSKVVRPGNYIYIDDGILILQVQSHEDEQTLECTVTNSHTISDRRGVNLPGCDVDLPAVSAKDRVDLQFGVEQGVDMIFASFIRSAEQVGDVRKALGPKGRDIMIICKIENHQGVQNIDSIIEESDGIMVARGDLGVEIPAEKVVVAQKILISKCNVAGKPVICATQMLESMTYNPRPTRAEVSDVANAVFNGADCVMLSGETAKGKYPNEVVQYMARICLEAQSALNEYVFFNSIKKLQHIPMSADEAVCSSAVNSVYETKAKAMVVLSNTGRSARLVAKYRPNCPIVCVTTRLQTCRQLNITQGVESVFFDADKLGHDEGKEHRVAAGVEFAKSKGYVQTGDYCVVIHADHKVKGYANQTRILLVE
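In 50 mM imidazole pH 7.2 with 7 mM MgCl2, LmPK (0.1 nM) turned over PEP (0.5 mM) and ADP (0.1 mM) for 1 h at room temperature. Luciferase read-out of ATP.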
* = called active by the depositor; i = inactive; ? = inconclusive; nt = no result given; + = active, no number; [ ] = remark or other dose. Unless noted, calls follow the shape of the dose curve; as a rule, active = well fitted curve in the direction sought with a large enough effect; inconclusive = small, poorly fitted or top-dose-only effect, or another doubt; inactive = no such curve, though single readings can be large; an effect the other way counts as inactive or inconclusive.

SMILES	RE007 growth inh	Tb PYK inh	Shiga toxin inh	Giardia FBPA inh	CHX counter	LmPK inhibitor
CC(=O)Nc1ccc(S(=O)(=O)Nc2nc3ccccc3nc2Sc2nncn2C)cc1	-6.7%	-1.2%	116.5*	?	25.7*	-0.1%
CN(C)c1ccc(/C=N/NC(=O)c2ccccn2)cc1	-23.3%	?	15.0	-21.6%	22.8*	12.6µM*
O=C(CSc1nc2ncc(Cl)cc2[nH]1)N1CCOCC1	19.0%	1.1%	nt	nt	nt	nt
COCCN1Cc2c(sc(C)c2C)N(C(=O)c2ccccc2)C1	-20.1%	-5.1%	71.7*	-0.2%	26.4*	0.0%
O=C(C1CCCN(S(=O)(=O)c2ccc(Br)s2)C1)N1CCN(c2ccccc2F)CC1 (stereo unspecified)	nt	-1.2%	nt	nt	nt	nt
CC(C)(CO)Nc1nc(Cl)nc(NC2CCCCC2)n1	2.2%	1.0%	27.3	2.9%	20.3*	-0.1%
Clc1cccc(OCc2nc(-c3ccncc3)no2)c1	4.0%	0.8%	45.2	1.8%	33.8*	1.6%
CCc1ccc(OCc2cnc(Cl)s2)cc1	-3.4%	1.6%	77.7	0.2%	27.5*	-6.4%
CC1C(=O)C(=O)C=CN1C (stereo unspecified)	nt	-4.7%	nt	nt	nt	nt
C#CCn1c(=NC(=O)c2ccccc2[N+](=O)[O-])sc2cc(S(C)(=O)=O)ccc21	3.7%	0.4%	-1.2	5.0%	8.5	3.1%
CC(=O)c1ccc(N2CCN(C(=O)c3cc(-c4ccncc4)nc4ccc(Cl)cc34)CC2)cc1	-3.3%	2.2%	23.8	nt	14.2*	0.0%
Cc1cc(O)c(C(=O)/C=C/c2ccc(C(C)C)cc2)c(=O)o1	-0.2%	0.2%	66.3*	13.8%	52.7*	-3.8%
O=C(CSc1oc(-c2cccs2)nc1S(=O)(=O)c1ccccc1)Nc1ccc(F)cc1	nt	1.2%	nt	nt	nt	nt
Cc1ccccc1-n1c(=O)c2c3c(sc2n2cnnc12)CCCC3	nt	-1.3%	nt	nt	nt	nt
N#C/C(C(=O)Oc1ccccc1)=C1\C=CC=CN1	-9.2%	4.7%	59.9*	-3.9%	44.0*	-1.6%
c1ccc(-c2nc3ccccc3s2)nc1	-17.1%	-4.2%	76.0*	-0.8%	61.1*	11.2µM*
COc1ccc(NC(=S)N2CCC(c3ccccc3)C2)cc1 (stereo unspecified)	3.9%	5.7%	83.7*	-5.2%	40.0*	-1.2%
CC(=O)CSc1cc(C)nc2c(-c3ccccc3)c(C)nn12	-4.9%	-0.8%	-1.9	1.9%	-1.5	-2.6%
COC(=O)c1ccc(-n2cc(-c3ccc(OC)cc3)[nH]c2=S)cc1	14.3%	-38.4%	51.5	-2.8%	6.9	-6.7%
O=C(O)c1ccc(-c2nc(-c3ccc(Cl)c(Cl)c3)cs2)cc1	-9.0%	-14.3%	140.6*	2.1%	36.6*	-9.7%
CC(=O)Nc1cccc(NC(=O)Cc2cccs2)c1	3.7%	-10.4%	-7.2	4.2%	-0.7	1.0%
Cc1ccc2oc(-c3cccc(NC(=S)NC(=O)c4cccs4)c3)nc2c1	-16.5%	-0.7%	24.2*	-10.7%	41.1*	-8.2%
COc1ccccc1N1CCN(C(=O)/C=C/c2ccccc2)CC1	-6.1%	-5.1%	19.1	2.4%	15.0	-0.4%
Cc1ccc(SCCCCN2CCNCC2)cc1	0.4%	13.7%	+	?	36.9*	-2.1%
CCCC[C@@H](CC)COC(=O)C[C@H](C(=O)OC[C@H](CC)CCCC)S(=O)(=O)O	nt	-6.7%	nt	nt	nt	nt
SMILES	RE007 growth inh	Tb PYK inh	Shiga toxin inh	Giardia FBPA inh	CHX counter	LmPK inhibitor
O=C1CN(CC(=O)N2CCCCC2)c2ccccc2O1	?	-2.2%	34.2	-27.3%	23.6*	-3.3%
COC(=O)c1sc2cccc(F)c2c1S(=O)(=O)Nc1cc(OC)cc(OC)c1	nt	-0.5%	nt	nt	nt	nt
Cc1ccc(S(=O)(=O)Nc2cccc3cccnc23)cc1	27.6%	-1.6%	-8.8	-28.6%	11.8	3.7%
NC(=S)N=Nc1c(O)[nH]c2ccccc12	3.4%	-4.2%	-1.9	-10.1%	-5.0	-0.7%
Cc1cc(NC(=O)c2cccc(F)c2)no1	-1.9%	9.0%	27.5	-0.9%	25.7*	-9.7%
COc1ccccc1C(=O)Nc1cccc(NC(=O)c2ccccc2C)c1	-1.2%	-12.9%	5.9	4.7%	2.8	4.4%
COc1ccccc1N=CC=C1OC(C)(C)C(C)(C)O1	-4.1%	2.9%	49.5	-10.3%	10.2*	9.4%
CCCOc1ccc(C(=O)Nc2cc(-c3nc4ccccc4[nH]3)ccc2C)cc1	nt	12.4%	nt	nt	nt	nt
O=C(N=Nc1c(O)[nH]c2ccccc12)c1ccc2c(c1)OCO2	-6.6%	-2.5%	33.3	1.9%	26.7*	-28.1%
Cn1cccc1CNC(=O)Nc1ccc(Cl)cc1	1.7%	-8.2%	59.1*	-0.9%	49.1*	-1.9%
COc1cc(/C=N/OCC(=O)NC23CC4CC(CC(C4)C2)C3)ccc1OCc1ccccc1	4.6%	-3.7%	101.2*	-2.7%	36.4*	0.1%
O=C(O)c1ccc2c(c1)OCCCO2	30.5%	8.7%	-4.0	12.4%	-2.7	1.5%
COc1ccc(C2/C=C\CN(C(=O)C3CC3)C(C)C(=O)N2Cc2ccc(F)cc2)cc1 (stereo unspecified)	nt	nt	-5.2	0.3%	6.0	nt
COC(=O)c1cc2oc3ccccc3c2n1CC(=O)Nc1cccc(SC)c1	nt	-9.3%	nt	nt	nt	nt
O=C(NC1CCCCC1)c1ccc2c(c1)N(Cc1ccc(Cl)cc1)C(=O)c1ccccc1S2(=O)=O	nt	-0.6%	nt	nt	nt	nt
O=C(c1csnn1)N1CCC2(CCCN(c3ccccn3)C2)CC1	nt	-11.4%	nt	-11.0%	nt	nt
COc1cc(NC(=O)COc2ccc(F)cc2)nc(OC)n1	7.8%	-4.1%	6.8	1.2%	-0.5	6.6%
CCn1nnc2cc(C(=O)NCCc3ccccc3F)ccc21	-6.0%	1.9%	58.2*	1.3%	18.6	-12.5%
Cc1cccc(SCC(=O)Nc2ccccc2[N+](=O)[O-])c1	-14.1%	-2.0%	38.1	-3.2%	16.2*	0.8%
CS(=O)(=O)c1cnc2c(-c3ccsc3)cnn2c1N	19.4%	-12.6%	66.5*	-4.1%	37.8*	-1.2%
CCN(CC)CCCN1C(=O)C(O)=C(C(=O)c2ccco2)C1c1ccc(OC(C)C)cc1 (stereo unspecified)	-8.3%	1.7%	40.5	-5.0%	21.6*	-6.8%
CCCn1cnc2cc(NCc3ccccc3O)ccc21	6.4%	-8.8%	113.4*	3.1%	38.9*	-12.3%
Nc1ncc(S(=O)(=O)N2CCN(c3ccccc3)CC2)cn1	nt	2.2%	nt	nt	nt	nt
COC(=O)c1ccc(NC(=O)CSc2n[nH]c(CC(C)C)n2)cc1	nt	-6.6%	nt	nt	nt	nt
CCNC(=O)c1ccc(NS(=O)(=O)c2ccc3[nH]c(=O)[nH]c3c2)cc1	8.8%	1.0%	46.1*	nt	29.7*	-10.2%

High-throughput results from PubChem BioAssay.
